From PMC9911399, “Two distinct binding modes provide the RNA-binding protein RbFox with extraordinary sequence specificity” come the findings set out here.

Where a chain is given by its changes, count along the chain named. The full ranking holds about 16,000 sequences; the median of “ka relative to ugcaugu” is about 0.0091, and the highest 2% start at about 0.032. Many of the other results were omitted from the sample, so the highest values are more common in it than they were.

T1: RBFOX1 RRM (Homo sapiens, UniProt Q9NWB1 109-208)
T1 sequence: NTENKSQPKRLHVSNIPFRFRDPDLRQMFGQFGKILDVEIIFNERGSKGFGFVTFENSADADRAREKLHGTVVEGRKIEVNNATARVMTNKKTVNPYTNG

B1: AUGCCAC (DNA:RNA)
RNA: GGGAGACCGGAAUUCAGAUUGUCCAUGCCACUUAAAUCCCGUCGUAGCCACCA
DNA 1: CAATCTGAATTCCGGTCTCCC
DNA 2: TGGTGGCTACGACGGGATT
B2: GUUACCC (DNA:RNA)
RNA: B1 RNA with A25G, G27U, C28A, A30C
DNA 1: CAATCTGAATTCCGGTCTCCC
DNA 2: TGGTGGCTACGACGGGATT
B3: UGGCGUU (DNA:RNA)
RNA: B1 RNA with A25U, U26G, C29G, A30U, C31U
DNA 1: CAATCTGAATTCCGGTCTCCC
DNA 2: TGGTGGCTACGACGGGATT
B4: UGGGGCG (DNA:RNA)
RNA: B1 RNA with A25U, U26G, C28G, C29G, A30C, C31G
DNA 1: CAATCTGAATTCCGGTCTCCC
DNA 2: TGGTGGCTACGACGGGATT
B5: CCUGGUG (DNA:RNA)
RNA: GGGAGACCGGAAUUCAGAUUGUCCCCUGGUGUUAAAUCCCGUCGUAGCCACCA
DNA 1: CAATCTGAATTCCGGTCTCCC
DNA 2: TGGTGGCTACGACGGGATT
B6: UGGUGCU (DNA:RNA)
RNA: B1 RNA with A25U, U26G, C28U, C29G, A30C, C31U
DNA 1: CAATCTGAATTCCGGTCTCCC
DNA 2: TGGTGGCTACGACGGGATT
B7: UGGGUGA (DNA:RNA)
RNA: B1 RNA with A25U, U26G, C28G, C29U, A30G, C31A
DNA 1: CAATCTGAATTCCGGTCTCCC
DNA 2: TGGTGGCTACGACGGGATT
B8: UGGGUGC (DNA:RNA)
RNA: B1 RNA with A25U, U26G, C28G, C29U, A30G
DNA 1: CAATCTGAATTCCGGTCTCCC
DNA 2: TGGTGGCTACGACGGGATT
B9: CCCUGGG (DNA:RNA)
RNA: B5 RNA with U27C, G28U, U30G
DNA 1: CAATCTGAATTCCGGTCTCCC
DNA 2: TGGTGGCTACGACGGGATT
B10: CUGGGUG (DNA:RNA)
RNA: B5 RNA with C26U, U27G
DNA 1: CAATCTGAATTCCGGTCTCCC
DNA 2: TGGTGGCTACGACGGGATT
B11: UGGGCGU (DNA:RNA)
RNA: B1 RNA with A25U, U26G, C28G, A30G, C31U
DNA 1: CAATCTGAATTCCGGTCTCCC
DNA 2: TGGTGGCTACGACGGGATT

The target in the assay is T1, RBFOX1 RRM. Kind of assay: EMSA; HiTS-Eq, 1 nM pool, 10 min; buffer printed only for the single-RNA assays: 10 mM Tris pH 7.5, 150 mM NaCl, 3.4 mM EDTA, 0.001% NP-40, 30 C. The following applies: tags: His6 N-terminal (pET28a); label: 5' 32P. The procedure, abridged:
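Purified wild-type or mutant RbFox RRM at increasing concentrations was equilibrated with 1 nM of 5′-radiolabelled RNA carrying 7 randomized nucleotides for 10 min in 50 µL. Unbound RNA was separated by 8% native PAGE and sequenced. Relative association constants came from read-count changes of each RNA species compared with the control reaction, normalised to the cognate motif.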
(In EMSA bound probe runs differently from free probe, usually more slowly.)
Turning to B1, the binding signal was 0.0065 KA relative to UGCAUGU. In the case of B2 it was 0.0047 KA relative to UGCAUGU; in that of B3, 0.0221 KA relative to UGCAUGU. Regarding B4, the binding signal is 0.0294 KA relative to UGCAUGU.

As for B5, the binding signal was 0.0199 KA relative to UGCAUGU. Next, B6: 0.0292 KA relative to UGCAUGU; B7: 0.0273 KA relative to UGCAUGU; B8: 0.0429 KA relative to UGCAUGU. In the case of B9 it was 0.00714 KA relative to UGCAUGU; in that of B10, 0.0408 KA relative to UGCAUGU. In the case of B11 it was 0.0388 KA relative to UGCAUGU.
